Screening results from PubChem.
Most compounds without a hit are left out; they make up all but 21% or so of the library.
Shiga toxin inh – Shiga toxin inhibition | Vero cells, Shiga toxin protein synthesis inhibition reporter | inhibition, % at 38.7 µM | actives 9.2% (n = 290,000) | AID 2315; in the data active = inhibition mostly above about 28%, no sharp cut-off; inactive = mostly below about 43%
Pf growth 48h – P. falciparum growth inhibition at 48 hours (one generation); AID 504832; actives 5.9% (n = 310,000); P. falciparum luciferase growth in erythrocytes, 48 h; Potency, µM (series often up to 28.7 µM), actives largely listed as inhibitors; active = well fitted inhibition curve with a large enough effect; inconclusive = small, poorly fitted or top-dose-only effect, or another doubt; inactive = no such curve, though single readings can be large or run the other way
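Erythrocytes infected with P. falciparum carrying an integrated firefly luciferase reporter (2% hematocrit, 0.1% parasitemia final) were exposed to compounds in RPMI 1640 with 0.5% Albumax at 37 C, 5% CO2. Growth inhibition was scored as reduced luminescence.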
Pf growth 96h – P. falciparum growth inhibition at 96 hours | P. falciparum luciferase reporter growth, 96 h | Potency, µM (series often up to 28.7 µM), usual class: inhibitors | actives 6.9% (n = 320,000) | AID 504834; active = well fitted inhibition curve with a large enough effect; inconclusive = small, poorly fitted or top-dose-only effect, or another doubt; inactive = no such curve, though single readings can be large or run the other way
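Compounds incubated with erythrocytes infected by luciferase-expressing P. falciparum (2% hematocrit, 0.05% parasitemia final) for 96 hours, 37 C in 5% CO2. Growth inhibition scored as decreased luciferase luminescence.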
NS1 function inh – influenza NS1 inhibition | Potency, µM (titrated, usually from 46.1 µM) | actives 0.4% (n = 270,000) | AID 2326; also: actives are rising curves; nearly all actives have a fitted effect of over 50% in size
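Read-out: OD600 growth recovery of NS1-expressing budding yeast. Cells grown overnight at 30C in -URA glucose medium, washed, resuspended and diluted 1:100 in 2% galactose assay medium, pH 6.0. Same strain lacking NS1 served as positive control.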
Cycloheximide cs – counter-screen for Shiga toxin inhibitors: cycloheximide protein synthesis inhibition. actives 12% (n = 300,000). cell reporter, cycloheximide protein synthesis inhibition counterscreen. max response, %; in the data active = max response mostly above about 13%, no sharp cut-off; inactive = mostly below about 14%; also: read at 38.3 µM for the half of the compounds with a filed dose
SARS PLpro yeast – SARS-CoV PLP inhibition in yeast; actives 0.19% (n = 330,000); AID 485353; S. cerevisiae expressing SARS-CoV PLpro, growth rescue; Potency, µM (highest dose often 32.9 µM), hits mostly activators; also: nearly all actives have a fitted effect of over 55% in size
Large screens that a line does not name were inactive. Unless noted, calls follow the shape of the full dose curve.

CCn1c(SCc2nc3ccccc3[nH]2)nnc1-c1ccc(OC)cc1	none
Oc1cc2cc(CCN3CCN(c4nsc5ccccc45)CC3)c(Cl)cc2[nH]1	Pf growth 48h 13µM, Pf growth 96h 11µM (no result: Shiga toxin inh, NS1 function inh, Cycloheximide cs, SARS PLpro yeast)
O=C(Nc1ccc(Cl)c([N+](=O)[O-])c1)c1ccc(NCCCN2CCOCC2)c([N+](=O)[O-])c1	Pf growth 48h 14.7µM, Pf growth 96h inconclusive
Cc1cccc(C)c1NC(=O)CN(C)C(=O)c1ccccc1Sc1ccccc1C#N	Pf growth 48h 9.3µM, Pf growth 96h inconclusive (no result: Shiga toxin inh, NS1 function inh, Cycloheximide cs)
Cc1nc2oc3ccc(Cl)cc3c(=O)c2cc1C(=O)O	none
COc1ccccc1N(C)S(=O)(=O)c1ccc(Cl)c(C(=O)NNC(=O)c2ccccc2O)c1	none
O=C(OCC(=O)N1CCN(c2ccccc2)CC1)c1ccc2ncsc2c1	Pf growth 96h 12µM (no result: Pf growth 48h)
Cc1cc(-c2nnc(SCCC(=O)Nc3ccccc3)o2)no1	Pf growth 96h inconclusive, Cycloheximide cs 35
Cc1ccc(/C=C2/SC(=S)N(CCC(=O)N3CCN(C)CC3)C2=O)cc1	Pf growth 48h inconclusive, Pf growth 96h 12µM
Cc1cc(NC(=O)C2CC2)n(-c2nc3ccccc3s2)n1	Shiga toxin inh 36, Cycloheximide cs 18 (no result: NS1 function inh)
C/C(=N\NC(=O)CCn1nnc2ccccc21)c1ccco1	Cycloheximide cs 19.5
CC1(C)Cc2cccc(OCC(=O)N3CCN(c4ccccc4Cl)CC3)c2O1	Pf growth 48h inconclusive, Pf growth 96h inconclusive (no result: Shiga toxin inh, NS1 function inh, Cycloheximide cs)
Cc1cc(C)c2ccc3c(C)c(C)nc3c2[nH]1	Pf growth 48h 3.7µM (no result: NS1 function inh)
Clc1ccc(-c2c[n+]3c(n2-c2ccccc2)SCC3)cc1	Pf growth 48h 1.2µM, Pf growth 96h 0.17µM (no result: NS1 function inh)
Cc1ccc(S(=O)(=O)Nc2c(Cl)c(Cl)c(O)c3ccccc23)cc1	Shiga toxin inh 46.6, Pf growth 96h inconclusive, Cycloheximide cs 34.0
CN(C)CCN(C(=O)c1ccc(S(=O)(=O)N(C)C)cc1)c1nc2cc3c(cc2s1)OCCO3	Cycloheximide cs 22 (no result: NS1 function inh)
COc1cc2cc(CN(CCN3CCOCC3)C(=O)Nc3ccc(F)cc3)c(=O)[nH]c2cc1OC	Pf growth 48h inconclusive
Cc1ccccc1NC(=O)COC(=O)c1ccc2c(c1)OCCO2	none (no result: Shiga toxin inh, NS1 function inh, Cycloheximide cs)
Cc1cc(Cl)ccc1OC(C)C(=O)Nc1ccc([N+](=O)[O-])cn1 (stereo not drawn)	none
O=C(CCS(=O)(=O)c1ccccc1)N1CCN(c2ccccc2)CC1	Shiga toxin inh 84, Pf growth 96h inconclusive, Cycloheximide cs 40
CCCCOC(=O)Nc1cccc(Cl)c1C	Shiga toxin inh 87.1, Cycloheximide cs 21.5 (no result: Pf growth 96h)
Cc1ccc(C)c(OCCCNC2CCCC2)c1C	Pf growth 48h 12µM, Pf growth 96h inconclusive (no result: NS1 function inh)
COc1cc(/C=N/Nc2ccc(Cl)c(C(=O)O)c2)ccc1OC(=O)c1ccccc1F	Shiga toxin inh 70, Cycloheximide cs 29
O=C(Nc1cccc(NC(=O)c2cccc(Cl)c2)c1)c1cccnc1	Pf growth 48h inconclusive, Pf growth 96h inconclusive
CCCn1c(O)c(C=Nc2ccccc2)sc1=S	Shiga toxin inh 44, Pf growth 96h inconclusive, Cycloheximide cs 36
Cc1cc(C)cc(NC(=O)C2CCN(C(=O)[C@@H]3Cc4ccccc4CN3)CC2)c1	none
COc1cc(/C=N/Nc2ccc(Cl)c(C(=O)O)c2)ccc1OC(=O)c1ccc(F)cc1	none
O=C(CCCCCn1c(SCc2ccncc2)nc2ccccc2c1=O)NCc1ccco1	Pf growth 48h 8.28µM
CCOC(=O)C1CCCN(CC(=O)Nc2cccc(C(C)=O)c2)C1 (stereo not drawn)	none
O=C1OC[C@H]2CCCN2C(=O)[C@@H](CC(=O)N(CCO)Cc2ccccc2)C/C=C\CC[C@H]1Cc1ccc(F)cc1	none (no result: Shiga toxin inh, Pf growth 48h, Pf growth 96h, NS1 function inh, Cycloheximide cs)
O=C(c1cc(-c2ccncc2)nc2ccccc12)N1CCOCC1	none (no result: Shiga toxin inh, NS1 function inh, Cycloheximide cs)
CC(=O)CSc1cc(C)nc2c(-c3ccccc3)c(C)nn12	none
O=C(NNc1cccc(Cl)n1)Nc1ccccc1F	none (no result: NS1 function inh)
CCOc1ccc2nc(NC3=NCN(Cc4ccco4)CN3)nc(C)c2c1	Pf growth 48h inconclusive, Pf growth 96h 14.7µM
COc1ccc(-n2nc(C(=O)NCC(=O)N3CCCCCC3)c3ccccc3c2=O)cc1	Pf growth 96h inconclusive, Cycloheximide cs 16
CSc1ccccc1NC(=O)CN(C)CC(=O)Nc1ccccc1C(F)(F)F	none (no result: NS1 function inh)
O=C(NNc1nc2ccc(F)cc2s1)c1cccc(F)c1	Shiga toxin inh 85.0, Pf growth 48h inconclusive, Pf growth 96h inconclusive, Cycloheximide cs 42.0 (no result: NS1 function inh)
COc1cccc(C2C(C(C)=O)=C(O)C(=O)N2CCc2c[nH]c3ccccc23)c1 (stereo not drawn)	none
O=C(Nc1ccc(S(=O)(=O)N2CCCC2)cc1)c1cccs1	Pf growth 48h inconclusive, Pf growth 96h inconclusive
Cc1cc(C(=O)CN2C(=O)NC3(CCCc4ccccc43)C2=O)c(C)n1Cc1cccs1 (stereo not drawn)	none (no result: Pf growth 48h, Pf growth 96h)
COc1ccc(NC(=O)CN2CCN(C3c4ccccc4-c4ccccc43)CC2)cc1	Shiga toxin inh 42, Pf growth 48h inconclusive, Pf growth 96h inconclusive, Cycloheximide cs 57
Cn1c(C(=O)N2CCN(c3ccc(F)cc3)CC2)cc2ccccc21	Pf growth 48h inconclusive, Pf growth 96h inconclusive
O=[N+]([O-])c1cc(/C=N/O)ccc1N1CCCC1	none (no result: NS1 function inh)
CCOc1ccc(NC(=O)CCc2nnc3ccc(N4CCN(C)CC4)nn23)cc1	none
O=C(Nc1ccsc1C(=O)O)c1cccc(Oc2ccccc2)c1	Cycloheximide cs 14
COC(=O)[C@@H](NC(=O)c1cc(COc2cncc(Cl)c2)on1)c1ccccc1	Cycloheximide cs 39.6
COC(=O)c1ccc(N2CCN(C)CC2)c(NC(=O)COc2ccccc2)c1	Pf growth 48h inconclusive
C=CCc1cccc(CNc2nc3ccccc3n2CC)c1O	Pf growth 48h 15µM (no result: Pf growth 96h)
CCN(CC)C1=NC(=[N+](CC)CC)c2ccccc21	Pf growth 48h 0.74µM, Pf growth 96h 0.29µM
O=C(CCN1C(=O)c2ccccc2C1=O)NCc1ccccc1	none
C#CCOCCOCCOCCNc1nc(N2CCN(C(=O)[C@H](CCC(=O)O)n3cc(C(N)Cc4ccc(O)cc4)nn3)CC2)nc(N2CCN(C(=O)[C@H](Cc3cc4ccccc4[nH]3)n3cc(C(N)CC(C)C)nn3)CC2)n1 (stereo partly drawn)	none
Oc1c(N=Nc2ccccc2)sc2ccccc12	Shiga toxin inh 60.6, Cycloheximide cs 39.8
Cc1cn(CC[C@H](N)C(=O)O)c(=O)[nH]c1=O	none (no result: Shiga toxin inh, Pf growth 48h, Pf growth 96h, Cycloheximide cs, SARS PLpro yeast)
COc1ccc(CNC(=O)CN(C(=O)CCC(=O)Nc2nccs2)c2ccc(C)cc2)cc1	Pf growth 48h inconclusive, Pf growth 96h 7.38µM
Cc1cc(=O)[nH]c(N2CCCC2)n1	Pf growth 96h 12µM
Cc1nc(C)c(C(=O)N(c2ccc(F)cc2)C(C(=O)NCC2CCCO2)c2ccccc2)s1 (stereo not drawn)	none
CCNc1nc(Cl)nc(NCc2ccccc2)n1	Pf growth 96h inconclusive
CCN(CC)CCN1C(=O)c2oc3ccccc3c(=O)c2C1c1ccc(F)cc1 (stereo not drawn)	Pf growth 48h 2.94µM, Pf growth 96h 9.28µM
